Screens deposited in PubChem BioAssay by several laboratories.
3CLpro inhibitor: SARS-CoV 3CLpro protease inhibition; P0C6X7; recombinant SARS-CoV 3CLpro, quenched FRET peptide cleavage; inhibition, % at 6 µM; 290,000 compounds, 0.14% hits; in the data active = inhibition above about 12%
BJeLR lethal: kills HRASV12-expressing BJeLR cells; BJeLR (HRASV12) viability, CellTiter-Glo ATP luminescence, 48 h; inhibition, % (no concentration beside the values); 300,000 compounds, 0.17% hits; in the data active = inhibition above about 50%
BH1578 lux ind: inducers of Vibrio cholerae quorum light production without autoinducers | V. cholerae BH1578 lux reporter, luminescence, 6 h | AID 588436 | activation, % at 18.7 µM | 350,000 compounds, 0.16% hits; in the data active = activation mostly above about 9.7%, no sharp cut-off
DUSP3 inh: inhibitors of human VHR1 phosphatase (DUSP3). recombinant VHR phosphatase, pNPP absorbance. P51452. inhibition, % at 13.3 µM. AID 1654. 290,000 compounds, 0.52% hits; in the data active = inhibition above about 50%
Target sequence (P51452 whole entry, looked up): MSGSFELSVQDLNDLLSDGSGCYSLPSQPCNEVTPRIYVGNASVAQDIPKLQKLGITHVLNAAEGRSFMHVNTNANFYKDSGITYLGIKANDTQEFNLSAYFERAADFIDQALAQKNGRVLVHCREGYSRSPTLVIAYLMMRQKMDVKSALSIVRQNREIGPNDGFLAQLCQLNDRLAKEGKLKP
PfHsp40 rescue: rescue of PfHsp40-mediated yeast toxicity; S. cerevisiae expressing PfHsp40, growth rescue, ATP luminescence; growth rescue, % at 12.5 µM; 340,000 compounds, 0.68% hits; AID 504582; in the data active = growth rescue above about 28%, passing the limit was not always enough;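 note: yeast W303a lacking pdr1 and pdr3 grown in galactose medium; growth measured after three days at 30 °C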
MazEF act: increases E. coli MazEF RNase cleavage of RNA; P0AE70; FAM/BHQ RNA-DNA oligo cleavage fluorescence, 5 h; activation, % at 20 µM; 350,000 compounds, 0.32% hits; in the data active = activation above about 50%
Target sequence (P0AE70 whole entry, looked up): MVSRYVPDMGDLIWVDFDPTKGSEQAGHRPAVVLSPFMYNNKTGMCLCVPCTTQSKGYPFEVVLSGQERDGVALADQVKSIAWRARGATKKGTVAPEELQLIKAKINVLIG
The depositor's hits bear a star. Only some compounds are listed: those with a hit (about 1.7% of all), similar ones and a draw of the others.

What do the screens show for `Cc1ccc(S(=O)(=O)N2CCCN(C(=O)c3cc4ccccc4[nH]3)CC2)cc1`?
3CLpro inhibitor: -4; BJeLR lethal: -4; BH1578 lux ind: 1; DUSP3 inh: 50*; PfHsp40 rescue: 1; MazEF act: -6

How did CC(=O)c1ccc(OCc2nnn(CC(=O)NS(=O)(=O)c3ccc(C)cc3)c2-c2ccccc2)cc1 do in these assays?
BH1578 lux ind: 3

Results for Cc1ccc(CN2CCN(Cc3cn[nH]c3C3CCCCC3)CC2CCO)cc1 (configuration not stated) ?
3CLpro inhibitor: -3; BJeLR lethal: 2; BH1578 lux ind: 4; DUSP3 inh: 52*; PfHsp40 rescue: 4; MazEF act: 2

How did CCOC(=O)c1ccc(CC(=O)c2oc3cc(O)ccc3c2C)o1 do in these assays?
3CLpro inhibitor: -2; BJeLR lethal: -2; BH1578 lux ind: 0; DUSP3 inh: 26; PfHsp40 rescue: 2; MazEF act: 67*

What do the screens show for `CCOc1ccc2[nH]c(C)c(CN3CCCCCC3)c(=O)c2c1`?
3CLpro inhibitor: -2; BJeLR lethal: -1; BH1578 lux ind: 0; DUSP3 inh: 6; PfHsp40 rescue: -1; MazEF act: 5

Results for COc1c(Cl)cc(C(=O)O)cc1Cl ?
BJeLR lethal: 5; BH1578 lux ind: -1; PfHsp40 rescue: -1; MazEF act: 1

Results for COC(=O)C(Cc1ccc(O)cc1)NC(=O)c1ccc2c(c1)OCCO2 (configuration not stated) ?
3CLpro inhibitor: 2; BJeLR lethal: -3; BH1578 lux ind: 0; DUSP3 inh: 26; PfHsp40 rescue: 4; MazEF act: 1

How did CNC[C@H](CC1CCCCC1)NC[C@H](Cc1ccccc1)NCCC12CC3CC(CC(C3)C1)C2 do in these assays?
3CLpro inhibitor: 4; BJeLR lethal: 69*; BH1578 lux ind: inactive; DUSP3 inh: 21; PfHsp40 rescue: 0; MazEF act: -20

How did Cc1ccc(-c2cc(C(=O)Nc3ccc(S(=O)(=O)Nc4onc(C)c4C)cc3)c3ccccc3n2)cc1 do in these assays?
3CLpro inhibitor: 5; BJeLR lethal: 0; BH1578 lux ind: inactive; DUSP3 inh: 54*; PfHsp40 rescue: -1; MazEF act: 1

Results for COC(=O)C1C2c3ccccc3C(c3ccccc32)C1(C)C(=O)OC (configuration not stated) ?
BH1578 lux ind: -6; PfHsp40 rescue: 35*; MazEF act: 11

Results for CCOC(=O)/C(C#N)=C\N(C)C ?
3CLpro inhibitor: 4; BJeLR lethal: -4; BH1578 lux ind: 0; DUSP3 inh: 57*; PfHsp40 rescue: 1; MazEF act: 0

What do the screens show for `COc1ccc(N/N=C(\C#N)C(N)=O)cc1`?
3CLpro inhibitor: 0; BJeLR lethal: 7; BH1578 lux ind: 0; DUSP3 inh: 22; PfHsp40 rescue: 47*; MazEF act: 0

How did O=C(N/N=C/c1ccc[nH]1)c1ccccc1OCc1ccccc1Cl do in these assays?
3CLpro inhibitor: 8; BJeLR lethal: 10; BH1578 lux ind: -1; DUSP3 inh: 57*; PfHsp40 rescue: -1; MazEF act: 2

What do the screens show for `CCOC(=O)C1=C(O)/C(=C/c2cn(CC(=O)NCC3CCCO3)c3ccccc23)SC1=Nc1ccc(C)cc1` (configuration not stated)?
3CLpro inhibitor: 0; BH1578 lux ind: 3; PfHsp40 rescue: 2; MazEF act: active

Results for Cc1cccc(N(Cc2ccccc2)C(=O)c2ccc(CS(C)(=O)=O)cc2)c1 ?
3CLpro inhibitor: -4; BJeLR lethal: -11; BH1578 lux ind: 0; DUSP3 inh: 11; PfHsp40 rescue: 0; MazEF act: 2

What do the screens show for `C1=C\CCC2(OCCO2)C2(CC/1)OCCO2`?
BH1578 lux ind: inactive; MazEF act: 5

What do the screens show for `Cn1c(O)c(/C=C2\C=Nc3ccccc32)c(=O)n(C)c1=O`?
3CLpro inhibitor: -3; BJeLR lethal: -4; BH1578 lux ind: 0; DUSP3 inh: 6; PfHsp40 rescue: 0; MazEF act: 141*

Results for CCCC(=O)N1CCC1(C)C(=O)NCc1ccccc1SC (configuration not stated) ?
BH1578 lux ind: inactive

What do the screens show for `CC(=O)Nc1ccc(-c2ccnc3c2CC(C)(C(=O)Nc2cccc(Oc4ccccc4)c2)O3)cc1` (configuration not stated)?
BH1578 lux ind: 1

What do the screens show for `O=C(NC(=S)Nc1cccc(NC(=O)c2ccccc2Cl)c1)c1cccs1`?
3CLpro inhibitor: 3; BJeLR lethal: 9; BH1578 lux ind: -2; DUSP3 inh: 1; PfHsp40 rescue: 0; MazEF act: -5

How did COc1ccc(C(=O)/C(C#N)=N/Nc2ccc([N+](=O)[O-])cc2)cc1 do in these assays?
3CLpro inhibitor: 3; BJeLR lethal: 32; BH1578 lux ind: inactive; DUSP3 inh: 71*; PfHsp40 rescue: 1; MazEF act: 3

What do the screens show for `COc1cc(/C=N/NC(N)=S)cc(Br)c1OCc1ccccc1F`?
3CLpro inhibitor: 5; BJeLR lethal: 2; BH1578 lux ind: 0; DUSP3 inh: -2; PfHsp40 rescue: 3; MazEF act: 9

How did CC1(C)CC(NC(=O)Cc2ccc(Cl)cc2)CC(C)(C)N1 do in these assays?
3CLpro inhibitor: 1; BJeLR lethal: 8; BH1578 lux ind: inactive; DUSP3 inh: 53*; PfHsp40 rescue: 0; MazEF act: 2

How did COc1ccccc1NC(=O)c1ccc(C(=O)Nc2ccccc2OC)nc1 do in these assays?
3CLpro inhibitor: -1; BJeLR lethal: 5; BH1578 lux ind: inactive; DUSP3 inh: 16; PfHsp40 rescue: 0; MazEF act: 53*

How did O=C(Cn1ccc2ccccc2c1=O)NCCC(=O)N1CCN(c2ccccc2)CC1 do in these assays?
3CLpro inhibitor: 4; BJeLR lethal: -3; BH1578 lux ind: 0; DUSP3 inh: 53*; PfHsp40 rescue: -1; MazEF act: 11

Results for Cc1ccc(NC(=O)Cn2nc(C)c(S(=O)(=O)N(C)C)c2C)cc1 ?
3CLpro inhibitor: 7; BJeLR lethal: -8; BH1578 lux ind: inactive; DUSP3 inh: 9; PfHsp40 rescue: 0; MazEF act: 10

What do the screens show for `C#CCOCCOCCOCCNc1nc(N2CCN(C(=O)CCCCCCCCCCNC(=O)[C@@H](CCSC)n3cc(CCO)nn3)CC2)nc(N2CCN(C(=O)CCCCCCCCCCNC(=O)[C@H](CCC(=O)O)n3cc(CCCCCN)nn3)CC2)n1`?
BH1578 lux ind: -1; PfHsp40 rescue: 1; MazEF act: 23

How did CC1(C)CN(C(=S)Nc2ccc(F)cc2F)C1=O do in these assays?
3CLpro inhibitor: 5; BJeLR lethal: 8; BH1578 lux ind: -1; DUSP3 inh: 38; PfHsp40 rescue: 1; MazEF act: 6

How did C(=N\Nc1nc(N2CCOCC2)nc(N2CCOCC2)n1)/c1ccco1 do in these assays?
3CLpro inhibitor: -2; BJeLR lethal: 6; DUSP3 inh: 22

Results for COc1ccc(Cl)cc1N1C(=O)CC(N2CCc3ccccc32)C1=O (configuration not stated) ?
3CLpro inhibitor: 0; BJeLR lethal: 1; BH1578 lux ind: -6; DUSP3 inh: 12; PfHsp40 rescue: 43*; MazEF act: 0
